Laboratory results: the supplement of paper PMC11732987, “Enantioselective OTUD7B fragment discovery through chemoproteomics screening and high-throughput optimisation” (Communications Chemistry, 2025)

Columns and labels:
Assay in all cases: log2 ratio of Biotin-Ahx-Ub-VS probe labelling (fragment/DMSO); higher = less target engagement (more negative = stronger competition), active = hit call of the paper (q ≤ 0.05, log2 ratio ≤ -1)
Conditions in all cases: compound concentration: 200 uM; treatment time: 3 h
[1] = target: T1, USP19 (UniProt O94966)
T1 sequence (whole entry): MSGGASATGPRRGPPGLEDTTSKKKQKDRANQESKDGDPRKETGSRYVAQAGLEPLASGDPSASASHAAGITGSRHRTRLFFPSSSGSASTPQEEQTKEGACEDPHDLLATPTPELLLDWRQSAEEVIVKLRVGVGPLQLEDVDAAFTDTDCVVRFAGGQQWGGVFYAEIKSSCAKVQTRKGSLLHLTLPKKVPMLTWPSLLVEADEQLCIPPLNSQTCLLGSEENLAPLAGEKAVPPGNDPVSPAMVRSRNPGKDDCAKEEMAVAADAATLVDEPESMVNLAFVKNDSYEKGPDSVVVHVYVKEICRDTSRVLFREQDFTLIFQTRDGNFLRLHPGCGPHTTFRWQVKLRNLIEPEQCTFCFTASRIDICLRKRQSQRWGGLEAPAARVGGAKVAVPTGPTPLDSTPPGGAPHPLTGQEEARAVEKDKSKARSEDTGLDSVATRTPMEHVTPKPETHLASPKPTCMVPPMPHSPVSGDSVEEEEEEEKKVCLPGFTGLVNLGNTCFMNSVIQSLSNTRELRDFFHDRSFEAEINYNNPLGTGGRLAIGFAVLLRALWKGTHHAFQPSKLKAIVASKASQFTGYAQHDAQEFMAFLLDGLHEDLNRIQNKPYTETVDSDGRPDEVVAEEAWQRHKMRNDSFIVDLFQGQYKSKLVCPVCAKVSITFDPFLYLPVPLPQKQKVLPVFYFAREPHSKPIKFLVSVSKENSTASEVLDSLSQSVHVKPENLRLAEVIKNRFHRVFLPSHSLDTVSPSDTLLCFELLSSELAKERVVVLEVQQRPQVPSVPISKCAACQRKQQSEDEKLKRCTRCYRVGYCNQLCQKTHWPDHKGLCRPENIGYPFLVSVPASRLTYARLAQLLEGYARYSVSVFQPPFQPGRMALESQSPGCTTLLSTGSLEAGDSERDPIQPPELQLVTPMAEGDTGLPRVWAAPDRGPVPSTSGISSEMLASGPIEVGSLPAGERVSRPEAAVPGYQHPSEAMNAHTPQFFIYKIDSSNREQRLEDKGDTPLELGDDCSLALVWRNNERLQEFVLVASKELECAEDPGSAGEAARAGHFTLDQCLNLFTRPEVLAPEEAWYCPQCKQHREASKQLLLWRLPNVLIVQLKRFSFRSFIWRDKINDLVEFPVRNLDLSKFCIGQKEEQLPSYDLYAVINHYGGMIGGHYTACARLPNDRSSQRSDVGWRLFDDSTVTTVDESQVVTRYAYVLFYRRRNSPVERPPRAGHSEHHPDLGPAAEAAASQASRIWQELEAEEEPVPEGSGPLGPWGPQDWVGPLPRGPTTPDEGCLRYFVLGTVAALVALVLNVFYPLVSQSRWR
How it was run: (§1)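 Labelled DUBs from HEK293T lysate were NeutrAvidin-enriched, digested with LysC and trypsin, and run by diaPASEF LC-MS/MS. Before that, each 495 µg sample in Tris/CHAPS/IGEPAL buffer with protease inhibitors was treated in triplicate with fragment at 200 µM or vehicle for 3 h, then with Biotin-Ahx-Ub-VS at 0.5 µM final for 1 h. Values are average log2 ratios of fragment over vehicle by unpaired t-test, based on global-median-normalised Spectronaut label-free quantities from proteins with ≥2 unique peptides.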

[2] = target: T2, USP22 (UniProt Q9UPT9)
T2 sequence (whole entry): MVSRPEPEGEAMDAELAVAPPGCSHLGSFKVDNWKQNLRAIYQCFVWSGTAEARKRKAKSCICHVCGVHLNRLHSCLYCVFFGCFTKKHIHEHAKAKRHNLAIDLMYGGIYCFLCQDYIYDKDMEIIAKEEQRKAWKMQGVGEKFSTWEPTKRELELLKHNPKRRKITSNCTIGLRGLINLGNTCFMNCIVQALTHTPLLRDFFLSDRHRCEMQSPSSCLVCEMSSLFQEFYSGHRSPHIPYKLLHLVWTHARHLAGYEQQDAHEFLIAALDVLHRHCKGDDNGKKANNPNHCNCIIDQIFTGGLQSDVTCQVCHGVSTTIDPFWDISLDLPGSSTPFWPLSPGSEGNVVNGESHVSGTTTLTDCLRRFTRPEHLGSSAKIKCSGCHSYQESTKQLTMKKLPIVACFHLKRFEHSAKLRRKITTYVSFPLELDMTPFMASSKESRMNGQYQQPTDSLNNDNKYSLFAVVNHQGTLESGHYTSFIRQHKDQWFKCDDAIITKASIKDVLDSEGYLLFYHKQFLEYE
How it was run: as §1

[3] = target: USP24 (UniProt Q9UPU5)
How it was run: as §1

[4] = target: T3, USP25 (UniProt Q9UHP3)
T3 sequence (whole entry): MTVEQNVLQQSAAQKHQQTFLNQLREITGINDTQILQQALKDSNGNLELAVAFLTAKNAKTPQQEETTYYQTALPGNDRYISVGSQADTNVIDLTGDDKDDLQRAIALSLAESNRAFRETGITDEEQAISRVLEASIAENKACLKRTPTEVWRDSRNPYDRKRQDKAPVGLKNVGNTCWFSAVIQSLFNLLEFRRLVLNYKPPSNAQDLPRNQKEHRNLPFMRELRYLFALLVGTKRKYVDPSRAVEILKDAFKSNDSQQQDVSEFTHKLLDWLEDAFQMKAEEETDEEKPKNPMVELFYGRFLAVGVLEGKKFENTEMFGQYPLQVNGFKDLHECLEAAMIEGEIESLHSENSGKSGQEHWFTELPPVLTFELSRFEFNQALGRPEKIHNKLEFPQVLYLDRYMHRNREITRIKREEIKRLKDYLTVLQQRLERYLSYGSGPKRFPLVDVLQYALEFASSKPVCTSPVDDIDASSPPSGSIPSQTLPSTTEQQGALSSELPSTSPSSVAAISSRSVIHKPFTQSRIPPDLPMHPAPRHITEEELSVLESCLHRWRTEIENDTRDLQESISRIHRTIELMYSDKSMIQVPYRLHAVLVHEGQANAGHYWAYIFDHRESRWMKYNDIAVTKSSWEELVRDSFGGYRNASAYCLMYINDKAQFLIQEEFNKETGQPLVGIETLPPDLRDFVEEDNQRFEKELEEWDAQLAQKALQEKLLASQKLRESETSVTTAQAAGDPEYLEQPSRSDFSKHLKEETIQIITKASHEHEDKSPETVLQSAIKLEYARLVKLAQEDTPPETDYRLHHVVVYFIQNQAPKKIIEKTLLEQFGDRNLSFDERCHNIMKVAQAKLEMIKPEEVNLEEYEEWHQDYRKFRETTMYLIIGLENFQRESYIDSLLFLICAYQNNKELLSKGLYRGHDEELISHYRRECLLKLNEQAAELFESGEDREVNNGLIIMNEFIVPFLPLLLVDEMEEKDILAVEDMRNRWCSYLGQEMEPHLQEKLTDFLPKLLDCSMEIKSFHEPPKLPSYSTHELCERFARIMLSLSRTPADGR
How it was run: as §1

[5] = target: T4, USP28 (UniProt Q96RU2)
T4 sequence (whole entry): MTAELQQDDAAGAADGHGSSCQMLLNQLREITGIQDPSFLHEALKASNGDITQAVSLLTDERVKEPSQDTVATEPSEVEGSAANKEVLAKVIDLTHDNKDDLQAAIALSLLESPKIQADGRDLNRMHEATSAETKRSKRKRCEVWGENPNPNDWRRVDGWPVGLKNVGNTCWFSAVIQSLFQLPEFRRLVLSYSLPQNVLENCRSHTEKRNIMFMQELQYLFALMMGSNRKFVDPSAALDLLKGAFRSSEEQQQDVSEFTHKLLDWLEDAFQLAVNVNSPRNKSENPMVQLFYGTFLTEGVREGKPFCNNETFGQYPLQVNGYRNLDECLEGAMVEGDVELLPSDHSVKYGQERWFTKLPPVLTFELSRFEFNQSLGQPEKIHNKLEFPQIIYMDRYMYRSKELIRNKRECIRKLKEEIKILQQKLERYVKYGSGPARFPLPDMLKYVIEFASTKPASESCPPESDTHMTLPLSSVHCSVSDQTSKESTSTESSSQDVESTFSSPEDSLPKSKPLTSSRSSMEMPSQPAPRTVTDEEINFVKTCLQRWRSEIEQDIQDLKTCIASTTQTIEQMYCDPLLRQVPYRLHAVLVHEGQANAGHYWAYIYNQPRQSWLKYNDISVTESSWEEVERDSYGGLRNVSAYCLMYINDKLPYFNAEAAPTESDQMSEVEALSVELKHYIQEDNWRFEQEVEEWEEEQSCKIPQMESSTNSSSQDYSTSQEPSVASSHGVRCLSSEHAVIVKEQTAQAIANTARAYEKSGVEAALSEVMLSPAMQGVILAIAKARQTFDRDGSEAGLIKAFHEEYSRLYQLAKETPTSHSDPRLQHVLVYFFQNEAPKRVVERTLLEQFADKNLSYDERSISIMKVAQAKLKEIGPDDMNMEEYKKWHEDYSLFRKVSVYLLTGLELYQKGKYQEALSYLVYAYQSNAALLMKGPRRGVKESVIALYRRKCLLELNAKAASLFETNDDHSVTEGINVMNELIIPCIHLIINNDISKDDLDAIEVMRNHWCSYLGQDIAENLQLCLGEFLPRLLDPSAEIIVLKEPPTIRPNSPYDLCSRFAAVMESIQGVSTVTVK
How it was run: as §1

Measured: log2 ratio of Biotin-Ahx-Ub-VS probe labelling

USP24, sequence (Q9UPU5 whole entry): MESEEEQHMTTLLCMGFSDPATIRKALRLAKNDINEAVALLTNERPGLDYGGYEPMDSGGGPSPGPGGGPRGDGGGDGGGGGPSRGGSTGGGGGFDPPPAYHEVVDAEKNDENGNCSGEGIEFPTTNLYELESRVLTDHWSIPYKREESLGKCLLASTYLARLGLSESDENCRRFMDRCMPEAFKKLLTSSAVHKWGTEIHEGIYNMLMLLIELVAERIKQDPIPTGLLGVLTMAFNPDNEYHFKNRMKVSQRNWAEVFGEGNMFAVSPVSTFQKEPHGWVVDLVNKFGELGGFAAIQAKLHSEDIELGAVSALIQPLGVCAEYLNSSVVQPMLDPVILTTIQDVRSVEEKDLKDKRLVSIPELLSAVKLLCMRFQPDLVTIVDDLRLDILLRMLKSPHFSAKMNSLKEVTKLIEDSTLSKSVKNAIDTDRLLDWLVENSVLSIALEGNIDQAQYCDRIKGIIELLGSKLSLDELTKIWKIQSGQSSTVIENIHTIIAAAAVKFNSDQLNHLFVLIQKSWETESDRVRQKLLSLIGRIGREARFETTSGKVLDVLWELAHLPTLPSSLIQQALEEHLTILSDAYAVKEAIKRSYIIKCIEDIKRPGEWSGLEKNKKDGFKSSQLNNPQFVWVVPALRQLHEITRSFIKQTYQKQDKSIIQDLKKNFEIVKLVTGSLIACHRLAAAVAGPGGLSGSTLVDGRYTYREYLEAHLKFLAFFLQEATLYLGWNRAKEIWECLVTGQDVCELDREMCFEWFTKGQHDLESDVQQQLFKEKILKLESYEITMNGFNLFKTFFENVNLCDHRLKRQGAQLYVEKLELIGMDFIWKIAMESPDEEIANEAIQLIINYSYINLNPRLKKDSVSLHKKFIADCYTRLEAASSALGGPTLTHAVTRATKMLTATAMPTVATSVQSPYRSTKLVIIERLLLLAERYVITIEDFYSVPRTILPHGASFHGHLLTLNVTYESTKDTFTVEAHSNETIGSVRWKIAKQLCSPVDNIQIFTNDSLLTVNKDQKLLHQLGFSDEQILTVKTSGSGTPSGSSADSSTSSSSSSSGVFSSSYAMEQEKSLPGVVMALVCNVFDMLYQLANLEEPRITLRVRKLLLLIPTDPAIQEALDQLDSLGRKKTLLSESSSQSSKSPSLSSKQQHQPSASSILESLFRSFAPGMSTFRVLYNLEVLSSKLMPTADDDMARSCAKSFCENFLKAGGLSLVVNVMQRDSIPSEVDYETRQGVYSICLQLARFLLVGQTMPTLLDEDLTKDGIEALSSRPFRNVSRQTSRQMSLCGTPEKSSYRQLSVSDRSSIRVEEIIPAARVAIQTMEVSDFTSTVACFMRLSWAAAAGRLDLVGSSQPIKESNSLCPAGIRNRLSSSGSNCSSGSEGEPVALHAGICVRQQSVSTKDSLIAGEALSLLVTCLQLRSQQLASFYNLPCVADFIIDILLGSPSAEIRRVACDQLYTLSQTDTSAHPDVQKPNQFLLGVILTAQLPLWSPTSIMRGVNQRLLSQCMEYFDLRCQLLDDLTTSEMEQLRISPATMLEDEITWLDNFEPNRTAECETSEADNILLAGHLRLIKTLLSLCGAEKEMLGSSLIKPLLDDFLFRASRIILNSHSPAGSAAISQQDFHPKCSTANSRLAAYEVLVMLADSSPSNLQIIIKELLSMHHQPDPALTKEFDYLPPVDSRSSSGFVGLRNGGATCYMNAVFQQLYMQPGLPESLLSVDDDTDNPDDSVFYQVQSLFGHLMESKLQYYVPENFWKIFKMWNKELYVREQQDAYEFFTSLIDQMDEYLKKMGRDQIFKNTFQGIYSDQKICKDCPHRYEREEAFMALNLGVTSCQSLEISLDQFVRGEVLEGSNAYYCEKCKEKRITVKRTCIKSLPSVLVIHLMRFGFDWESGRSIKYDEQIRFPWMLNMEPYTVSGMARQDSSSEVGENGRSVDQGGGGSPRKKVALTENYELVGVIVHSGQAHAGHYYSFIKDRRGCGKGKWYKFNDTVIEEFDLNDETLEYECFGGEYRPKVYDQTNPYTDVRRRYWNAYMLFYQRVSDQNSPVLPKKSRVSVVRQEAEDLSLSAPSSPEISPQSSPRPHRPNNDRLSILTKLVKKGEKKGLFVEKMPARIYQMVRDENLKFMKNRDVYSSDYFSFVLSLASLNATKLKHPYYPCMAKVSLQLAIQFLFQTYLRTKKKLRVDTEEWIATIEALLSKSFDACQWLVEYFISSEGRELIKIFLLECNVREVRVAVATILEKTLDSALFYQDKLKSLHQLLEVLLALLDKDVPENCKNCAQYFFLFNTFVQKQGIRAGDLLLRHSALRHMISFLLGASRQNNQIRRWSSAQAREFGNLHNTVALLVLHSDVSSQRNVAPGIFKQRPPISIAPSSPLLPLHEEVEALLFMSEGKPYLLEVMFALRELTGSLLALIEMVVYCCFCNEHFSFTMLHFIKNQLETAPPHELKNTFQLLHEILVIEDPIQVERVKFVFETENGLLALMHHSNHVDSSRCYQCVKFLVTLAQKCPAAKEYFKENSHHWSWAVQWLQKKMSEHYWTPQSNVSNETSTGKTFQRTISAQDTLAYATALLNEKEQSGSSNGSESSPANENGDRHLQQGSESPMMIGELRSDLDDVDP

CCN(C(=O)CCl)C1CCS(=O)(=O)C1 (stereo not given)
inactive: [1] 0.00457 | [2] -0.0368 | [3] 0.0946 | [4] -0.0672 | [5] -0.106
